The source made the active and inactive calls.

Test [1] is described as follows: small molecules captured by biotinylated probe aFSTL3 – biochemical, small-molecule microarray, fluorescence 635/667, stem cell growth factor project, primary screen (AID 1064).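 Further: measures binding of the biotinylated anti-FSTL3 antibody to printed compounds.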 The settings on record: higher = more signal.
Test [2] in a line: binders from COS7 lysate, DM2A8 probe, primary screen, torsin A project, cell lysate, small-molecule microarray, fluorescence 635/667 (AID 1065). Conditions: higher = more signal, COS7 lysate expressing mutant human TOR1A.
A short description of test [3]: small molecules captured by biotinylated probe aFGF2 – biochemical, small-molecule microarray, fluorescence 635/667, stem cell growth factor project, primary screen (AID 1067).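 Further: measures binding of biotinylated aFGF2 protein to printed compounds on slides; z-score merges feature fluorescence and signal-to-noise across triplicate slides.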 Conditions: higher = more signal.
Test [4] can be described thus: small molecules captured by biotinylated probe aFGF10 – biochemical, small-molecule microarray, fluorescence 635/667, stem cell growth factor project, primary screen (AID 1071).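 Further: score merges 667 nm spot intensity and signal to noise from triplicate slides.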 The settings on record: higher = more signal.
In test [5] the target is Neurogenic locus notch homolog protein 2 (Homo sapiens) (UniProt Q04721). The test can be described thus: small molecules binding Notch2 protein – biochemical, small-molecule microarray, 635 nm fluorescence, stem cell growth factors, primary screen (AID 1073). Conditions: higher = more signal.
Sequence of Neurogenic locus notch homolog protein 2 (Homo sapiens) (Q04721 whole entry, looked up, canonical isoform): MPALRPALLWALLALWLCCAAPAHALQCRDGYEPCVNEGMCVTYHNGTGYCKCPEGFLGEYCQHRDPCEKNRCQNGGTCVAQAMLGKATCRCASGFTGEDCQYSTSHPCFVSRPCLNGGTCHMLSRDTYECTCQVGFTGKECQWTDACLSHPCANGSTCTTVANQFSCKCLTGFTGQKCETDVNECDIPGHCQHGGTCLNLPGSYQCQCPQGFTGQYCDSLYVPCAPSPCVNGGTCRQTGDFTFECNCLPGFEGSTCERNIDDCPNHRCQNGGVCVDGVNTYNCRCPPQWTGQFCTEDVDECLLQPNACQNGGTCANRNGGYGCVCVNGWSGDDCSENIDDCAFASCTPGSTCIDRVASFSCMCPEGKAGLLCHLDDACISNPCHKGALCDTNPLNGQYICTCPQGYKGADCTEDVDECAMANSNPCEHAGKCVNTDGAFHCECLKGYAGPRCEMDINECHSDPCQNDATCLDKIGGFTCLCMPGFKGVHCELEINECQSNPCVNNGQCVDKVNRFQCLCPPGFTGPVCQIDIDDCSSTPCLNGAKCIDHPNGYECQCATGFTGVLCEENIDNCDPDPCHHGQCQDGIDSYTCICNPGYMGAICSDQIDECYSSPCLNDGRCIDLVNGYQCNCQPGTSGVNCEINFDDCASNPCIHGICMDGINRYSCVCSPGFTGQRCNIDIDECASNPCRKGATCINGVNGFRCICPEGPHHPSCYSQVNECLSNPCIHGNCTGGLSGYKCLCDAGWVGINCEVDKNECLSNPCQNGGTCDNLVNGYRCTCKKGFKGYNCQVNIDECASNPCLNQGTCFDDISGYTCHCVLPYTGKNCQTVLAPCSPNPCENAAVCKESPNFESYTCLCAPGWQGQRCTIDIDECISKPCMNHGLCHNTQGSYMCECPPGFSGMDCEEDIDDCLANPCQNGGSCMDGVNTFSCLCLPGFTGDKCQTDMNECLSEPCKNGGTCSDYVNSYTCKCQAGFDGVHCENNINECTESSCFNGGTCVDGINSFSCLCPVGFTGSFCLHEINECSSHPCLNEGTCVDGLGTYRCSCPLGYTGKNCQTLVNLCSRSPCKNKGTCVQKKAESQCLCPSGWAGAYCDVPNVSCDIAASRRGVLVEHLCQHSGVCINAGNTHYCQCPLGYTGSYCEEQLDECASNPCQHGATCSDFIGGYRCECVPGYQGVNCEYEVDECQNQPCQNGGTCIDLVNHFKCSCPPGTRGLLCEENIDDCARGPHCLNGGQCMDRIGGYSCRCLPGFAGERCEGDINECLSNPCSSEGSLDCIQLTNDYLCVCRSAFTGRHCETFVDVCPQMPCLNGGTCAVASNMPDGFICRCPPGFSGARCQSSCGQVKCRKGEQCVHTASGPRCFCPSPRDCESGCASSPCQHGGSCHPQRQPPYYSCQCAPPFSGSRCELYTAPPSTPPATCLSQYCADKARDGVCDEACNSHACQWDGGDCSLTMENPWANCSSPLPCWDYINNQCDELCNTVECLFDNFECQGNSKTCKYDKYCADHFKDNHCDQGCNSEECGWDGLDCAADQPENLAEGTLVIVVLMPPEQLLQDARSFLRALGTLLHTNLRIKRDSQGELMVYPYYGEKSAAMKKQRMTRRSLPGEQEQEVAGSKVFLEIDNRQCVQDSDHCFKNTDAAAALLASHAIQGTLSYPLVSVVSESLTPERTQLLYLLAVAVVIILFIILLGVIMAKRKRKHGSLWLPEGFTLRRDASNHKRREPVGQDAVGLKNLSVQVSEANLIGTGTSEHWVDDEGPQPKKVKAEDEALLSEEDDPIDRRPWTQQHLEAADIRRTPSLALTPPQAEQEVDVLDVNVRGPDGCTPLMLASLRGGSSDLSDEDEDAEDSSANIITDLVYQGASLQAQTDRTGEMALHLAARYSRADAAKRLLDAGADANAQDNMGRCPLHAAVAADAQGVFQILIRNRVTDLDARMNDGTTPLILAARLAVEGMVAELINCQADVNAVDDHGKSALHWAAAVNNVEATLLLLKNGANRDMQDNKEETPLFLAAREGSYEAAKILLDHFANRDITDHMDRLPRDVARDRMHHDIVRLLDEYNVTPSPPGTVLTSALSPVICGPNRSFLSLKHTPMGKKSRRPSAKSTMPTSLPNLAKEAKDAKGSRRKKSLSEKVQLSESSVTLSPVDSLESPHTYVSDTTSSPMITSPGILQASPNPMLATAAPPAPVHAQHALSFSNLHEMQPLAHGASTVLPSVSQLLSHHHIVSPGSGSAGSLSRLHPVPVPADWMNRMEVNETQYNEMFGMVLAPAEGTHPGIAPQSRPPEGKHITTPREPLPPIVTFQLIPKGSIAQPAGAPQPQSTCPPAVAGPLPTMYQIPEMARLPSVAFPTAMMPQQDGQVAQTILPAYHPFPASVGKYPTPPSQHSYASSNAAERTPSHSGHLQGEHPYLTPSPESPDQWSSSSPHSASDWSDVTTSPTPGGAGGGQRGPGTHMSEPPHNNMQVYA
The target in test [6] is Pro-neuregulin-1, membrane-bound isoform (Homo sapiens) (UniProt Q02297). The test is described as follows: small molecules binding neuregulin-1 protein – biochemical, small-molecule microarray, fluorescence 635/667, psychiatric disease protein project, primary screen (AID 1075).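 Further: score combines 667 nm spot fluorescence with signal to noise.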 Conditions: NRG1 binding, 635 nm fluorescence, higher = more signal.
Sequence of Pro-neuregulin-1, membrane-bound isoform (Homo sapiens) (Q02297 whole entry, looked up, the tested form may be a part, canonical isoform): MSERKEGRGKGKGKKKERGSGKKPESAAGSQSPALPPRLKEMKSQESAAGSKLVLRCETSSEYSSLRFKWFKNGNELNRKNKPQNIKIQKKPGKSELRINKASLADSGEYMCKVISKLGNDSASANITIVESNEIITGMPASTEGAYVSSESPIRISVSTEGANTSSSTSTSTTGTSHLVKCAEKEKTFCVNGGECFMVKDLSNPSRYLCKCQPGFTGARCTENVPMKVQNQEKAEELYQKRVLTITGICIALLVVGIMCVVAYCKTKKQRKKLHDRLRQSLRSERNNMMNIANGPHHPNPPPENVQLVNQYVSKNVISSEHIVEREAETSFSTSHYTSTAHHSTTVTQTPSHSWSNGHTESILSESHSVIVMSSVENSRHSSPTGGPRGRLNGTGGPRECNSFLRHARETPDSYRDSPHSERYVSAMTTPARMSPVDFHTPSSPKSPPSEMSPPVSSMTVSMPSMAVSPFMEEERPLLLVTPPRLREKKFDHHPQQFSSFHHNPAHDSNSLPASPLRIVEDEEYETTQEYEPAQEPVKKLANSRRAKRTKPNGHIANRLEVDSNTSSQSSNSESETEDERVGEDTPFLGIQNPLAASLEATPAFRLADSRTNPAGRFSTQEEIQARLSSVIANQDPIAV
Test [7] relates to Neuregulin-1 EGF-like domain. The test is described as follows: small molecules binding NRG1 EGF domain – biochemical, small-molecule microarray, 635 nm fluorescence, primary screen (AID 1081).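 Further: binding of the protein to compounds printed on small-molecule microarray slides.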 Conditions: higher = more signal.
Test [8] can be described thus: FRG1 expression reporter modulators in myotubes – cell-based, C2C12 myotubes, firefly/Renilla luciferase, luminescence, FRG1 inhibition for FSHD, primary screen (AID 1084). The settings on record: FRG1 promoter luciferase, higher = more signal, called active from +8 up or from −8 down.
The nature of test [9]: small molecules captured by biotinylated probe aFST – biochemical, small-molecule microarray, fluorescence 635/667, stem cell growth factor project, primary screen (AID 1086).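 Further: score merges 667 nm fluorescence with signal-to-noise of each printed compound spot.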 The settings on record: higher = more signal.
Test [10] in a line: binders of probe aHhip on microarray, primary screen, stem cell growth factor project, biochemical, small-molecule microarray, fluorescence 635/667 (AID 1087).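 Further: score merges spot fluorescence at 667nm with spot signal to noise ratio.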 Conditions: higher = more signal.
In test [11] the test system is PRMT1 (protein arginine N-methyltransferase 1). The test can be described thus: small molecules binding arginine methyltransferase PRMT1 – biochemical, small-molecule microarray, 635 nm fluorescence, primary screen (AID 1088).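 Further: binding of Prmt1 protein to compounds spotted on small-molecule microarray slides.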 Conditions: higher = more signal.
Test [12] is described as follows: growth effects on S. cerevisiae YJM789 – YJM789 clinical isolate, OD600, 24 h, basal, primary screen (AID 1089).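 Further: growth of clinical yeast isolate S. cerevisiae YJM 789 seeded 1000 cells per well; test concentration not given here.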 Conditions: higher = more signal, called active from +8 up or from −8 down.
A short description of test [13]: S. pombe growth modifiers, basal conditions – strain 972, OD600, 24 h, no modulator, primary screen (AID 1090).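 Further: basal condition with compound alone and no growth modifier present; test concentration not given here.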 Conditions: S. pombe 972 growth, higher = more signal, called active from +8 up or from −8 down.
Test [14] is described as follows: budding yeast growth modifiers under rapamycin – strain BY4716, OD600, 96 h, primary screen (AID 1091). Further: test concentration not given here. The settings on record: S. cerevisiae BY4716 + rapamycin, higher = more signal, called active from +8 up or from −8 down.
The target of test [15] is Torsin-1A-interacting protein 2 (Homo sapiens) (UniProt Q8NFQ8). The test can be described thus: small molecules binding lysate-expressed LULL1 – cell lysate, human LULL1 lysate, 635/667 nm fluorescence, primary screen (AID 1092).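 Further: probe is lysate of COS7 cells overexpressing human LULL1; score merges per-feature 667 nm fluorescence with signal-to-noise.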 Conditions: small-molecule microarray, hLULL1 lysate binding, 635 nm fluorescence; higher = more signal.
Sequence of Torsin-1A-interacting protein 2 (Homo sapiens) (Q8NFQ8 whole entry, looked up): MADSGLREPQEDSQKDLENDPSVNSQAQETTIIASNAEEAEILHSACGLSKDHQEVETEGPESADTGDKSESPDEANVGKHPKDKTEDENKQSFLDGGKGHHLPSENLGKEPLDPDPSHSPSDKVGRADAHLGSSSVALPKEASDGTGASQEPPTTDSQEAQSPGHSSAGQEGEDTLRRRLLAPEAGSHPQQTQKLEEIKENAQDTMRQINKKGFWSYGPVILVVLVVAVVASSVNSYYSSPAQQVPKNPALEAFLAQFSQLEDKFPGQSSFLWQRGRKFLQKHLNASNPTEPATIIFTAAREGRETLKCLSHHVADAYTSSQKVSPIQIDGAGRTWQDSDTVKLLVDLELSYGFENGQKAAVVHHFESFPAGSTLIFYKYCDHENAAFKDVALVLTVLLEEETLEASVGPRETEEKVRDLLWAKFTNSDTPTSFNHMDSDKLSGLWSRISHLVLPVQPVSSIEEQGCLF
Test [16] is described as follows: optical density change of DRC41 E. coli – strain DRC41, OD650, 24 h, E. coli filamentation project, primary screen (AID 1093).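 Further: MC1000 strain lacking acrAB efflux and sulA so SOS filamentation is blocked; test concentration not given here.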 The settings on record: E. coli DRC41 growth, higher = more signal, called active from +8 up or from −8 down.
Test [17] in a line: probe aLefty2 binding to arrayed compounds – biochemical, biotinylated probe, 635/667 nm fluorescence, primary screen (AID 1094).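 Further: score merges spot fluorescence near 667 nm with spot signal-to-noise ratio.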 Conditions: small-molecule microarray, higher = more signal.
The test system of test [18] is Noggin (protein binding on small-molecule microarray). The test can be described thus: small molecules binding Noggin protein – biochemical, 635/667 nm fluorescence, primary screen (AID 1095).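 Further: score merges 667 nm feature fluorescence with signal to noise over triplicate slides.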 The settings on record: 635 nm fluorescence, higher = more signal.
For test [19], the target named is Neurogenic locus notch homolog protein 3 (Homo sapiens) (UniProt Q9UM47). The test is described as follows: small molecules binding NOTCH3 protein – biochemical, 635/667 nm fluorescence, primary screen (AID 1096). Conditions: small-molecule microarray, 635 nm fluorescence, higher = more signal.
A short description of test [20]: probe aEGFR binding to arrayed compounds – biochemical, biotinylated probe, 635/667 nm fluorescence, primary screen (AID 1097).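 Further: probe is a biotinylated anti-EGFR antibody binding compounds printed on slides; score combines fluorescence near 667 nm and signal to noise of each spot.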 Conditions: small-molecule microarray, higher = more signal.

As for `CC(CO)N1C(=O)[C@@H]2C3C(=O)OCCC/C=C\[C@H]3OC23C=CCN(Cn2nnc4ccccc42)C(=O)[C@@H]13` (stereo not given in full), the composite z-score is -0.185 in test [1]; -0.469 in [2]; -0.107 in test [3]; 0.285 in test [4]; -0.722 in test [5]; 1.7 in [6]. Also, the composite z-score in test [7] is 1.34; in [9] it was -0.161; in [10], 0.21; in test [11] it was -1.18; in test [15] it was -1.1; in test [17] it was -0.198. Moreover, the composite z-score was -0.254 in test [18], 0.219 in [19] and -0.152 in [20]. Moreover, the z-score in [8] was -1.11 (inactive); in [12], 0.216 (inactive); in [13] it was -0.152 (inactive); in [14] it was -0.637 (inactive); in test [16], 0.333 (inactive).

In the case of `O=C(CS)NCCCCCCNC(=O)[C@H]1C[C@H]2C(=O)N[C@@H](Cc3ccccc3)C(=O)N2[C@H]1c1cccc(OCCO)c1`, the composite z-score was -0.165 in test [1]; 0.605 in [2]; 0.0465 in test [3]; 1.16 in test [4]; 1.56 in [5]; 1.36 in [6]. Moreover, the composite z-score is 1.41 in test [7]; 0.928 in [9]; -0.145 in test [10]; 1.54 in [11]; 2.81 in [15]; 0.118 in test [17]. The results for the composite z-score in [18], in [19] and in test [20] were 1.6, 1.02 and 0.14, respectively. Also, the z-score in [8] was 0.328 (inactive); in test [12], 0.646 (inactive); in [13], 0.311 (inactive); in [14], 1.15 (inactive); in test [16] it was -0.23 (inactive).

Consider `COC(=O)[C@H](Cc1ccccc1)N1CC(/C=C/C2CC2)=C[C@@H]1[C@@H](O)Cc1ccccc1`, for which the composite z-score in test [1] is -0.549; in test [2] it was 0.0784; in test [3], -0.0093; in test [4], 1.23; in test [5], 1.38; in test [6], 0.947. The composite z-score was 1.11 in test [7]; 0.707 in [9]; 0.177 in test [10]; 1.46 in [11]; 1.66 in [15]; 0.0166 in [17]. Besides, the composite z-score is 0.685 in test [18], 0.9 in [19] and 0.009 in test [20]. Moreover, the z-score in test [8] was -1.09 (inactive); in [12], 0.107 (inactive); in [13], -3.04 (inactive); in test [14], 0.423 (inactive); in [16], 0.559 (inactive).

Consider `[N-]=[N+]=NCc1ccccc1[C@H]1OC(c2ccc(OCCCO)cc2)=N[C@@]1(CCS(=O)(=O)c1ccccc1)C(N)=O`, for which the composite z-score in test [1] is 0.573; in test [2] it was 1.33; in test [3], 0.145; in [4], 0.763; in test [5], 1.65; in test [6], 2.03. Also, the composite z-score in test [7] is 1.36; in [9], 0.805; in test [10], -0.0645; in test [11] it was 1.47; in [15], 3.36; in [17], 0.074. Also, the composite z-score in [18] came out at 0.086; in [19], 0.861; in test [20] it was 0.0929. In addition, the z-score is 4.66 (inactive) in test [8]; 0.0249 (inactive) in test [12]; -0.131 (inactive) in [13]; -0.595 (inactive) in test [14]; -0.199 (inactive) in [16].

As to `CCOC(=O)C1=CC[C@@H](c2ccccc2C(F)(F)F)N(S(=O)(=O)c2ccc(C)cc2)C1`, the composite z-score in test [1] came out at 0.811; in test [2], 1.54; in test [3], 0.313; in test [4] it was 1.1; in test [5], 1.67; in test [6], 1.79. The composite z-score is 1.28 in test [7]; 0.997 in test [9]; -0.0439 in test [10]; 1.5 in test [11]; 2.63 in test [15]; 0.495 in test [17]. Further, the composite z-score in [18] was 0.03; in test [19] it was 1.04; in test [20], 0.678. The z-score in test [8] was -3.59 (inactive); in test [12] it was -2.43 (inactive); in test [13], -0.598 (inactive); in [14] it was 0.105 (inactive); in [16], -0.607 (inactive).

In the case of `CC(C)OC(=O)CC(=O)CC(O)c1cccc(C#N)c1` (stereo not given), the composite z-score in test [1] is 0.424; in [2] it was 0.995; in test [3], -0.0103; in [4] it was 0.535; in test [5], 1.43; in [6], 0.311. Moreover, the composite z-score in test [7] is 0.936; in [9] it was 0.494; in test [10] it was -0.452; in test [11] it was 0.864; in test [15], 2.15; in test [17] it was 0.237. Besides, the composite z-score in [18] is -0.412; in test [19] it was 0.753; in [20], 0.0201. Further, the z-score was -0.326 (inactive) in test [8]; -2.17 (inactive) in test [12]; -0.0003 (inactive) in test [13]; -1.66 (inactive) in test [14]; 0.435 (inactive) in test [16].

For the origin of these results see PubChem BioAssay.
